Source: PubChem BioAssay (NCI)
The panel holds about 83,000 compounds, 20% with a hit somewhere; the sample as a whole holds those more often.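 How to read the values: 0–100, growth inhibition (40 = 60% inhibited); 0, no net growth; -100 to 0, cell death (-40 = 40% of starting cells died; -100 = all dead).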 Unmarked numbers belong to inactive results. The source made the active and inactive calls. How the source made its calls: active means growth percent below 10; inactive means the rest.

Columns and labels:
Assay in all cases: NCI-60 one-dose screen, 48 h (100 = growth as untreated, 0 = no growth, -100 = all killed)
Settings in all cases: 10 µM
HCT-15 colon = test system: HCT-15 colon
HT29 colon = test system: HT29 colon
SNB-75 CNS = test system: SNB-75 CNS
SNB-19 CNS = test system: SNB-19 CNS
U251 CNS = test system: U251 CNS
PC-3 prostate = test system: PC-3 prostate
SK-MEL-5 melanoma = test system: SK-MEL-5 melanoma
UACC-62 melanoma = test system: UACC-62 melanoma
LOX IMVI melanoma = test system: LOX IMVI melanoma
SK-MEL-28 melanoma = test system: SK-MEL-28 melanoma

| SMILES | growth (HCT-15 colon) | growth (HT29 colon) | growth (SNB-75 CNS) | growth (SNB-19 CNS) | growth (U251 CNS) | growth (PC-3 prostate) | growth (SK-MEL-5 melanoma) | growth (UACC-62 melanoma) | growth (LOX IMVI melanoma) | growth (SK-MEL-28 melanoma) |
| --- | --- | --- | --- | --- | --- | --- | --- | --- | --- | --- |
| COc1ccc(-c2oncc2-c2cc(OC)c3c(c2)OCO3)cc1 | 15.9% | 6.55% (active) | -9.45% (active) | 46.2% | 28% | 40.4% | 17.9% | 50.7% | 34.2% |  |
| Cc1cccc2c(Nc3ccc(NS(C)(=O)=O)cc3)c3ccc([N+](=O)[O-])cc3nc12 | 6.83% (active) | -10.3% (active) | 19.7% | 25.7% | 3.4% (active) | 18% | -19.4% (active) | 1.92% (active) | -43.5% (active) |  |
| CCn1nc(-c2ccc(C(=O)OC)cc2)nc2c(=O)n(C)c(=O)nc1-2 | 64.1% | 70.7% | -44% (active) | 56.8% | 41.5% | 57.3% | 87% | 50.5% | 55.5% |  |
| COc1ccc(C(=O)n2nc(CC(=O)NCc3ccccc3)nc2N)cc1 | 107% | 108% | 92.9% | 97.3% | 105% | 101% | 111% | 93% | 101% | 108% |
| C[C@@H]1C(=O)N(C[C@H](Cc2ccccc2)NC(=O)OCc2ccccc2)[C@]1(Cc1ccccc1)C(=O)OCc1ccccc1 | 39.3% | 43.7% | 52.5% | 56.7% | 35.2% | 10.4% | 13.2% | 40.7% | 36.5% |  |
| Nc1ccccc1NC(=O)CCCCCCC(=O)Nc1ccc2c(c1)/C(=C/c1ccc[nH]1)C(=O)N2 | 89.8% | 48.2% | -2.9% (active) | 49.8% | 20.5% | 29% | 55.1% | 25.8% | 43.9% |  |
| Nc1ccn([C@@H]2O[C@H](COP(=O)(O)O[C@@H]3C[C@H](n4cc(F)c(=O)[nH]c4=O)O[C@@H]3COP(=O)(O)O[C@@H]3C[C@H](n4cc(F)c(=O)[nH]c4=O)O[C@@H]3COP(=O)(O)O[C@@H]3C[C@H](n4cc(F)c(=O)[nH]c4=O)O[C@@H]3COP(=O)(O)O[C@@H]3C[C@H](n4cc(F)c(=O)[nH]c4=O)O[C@@H]3COP(=O)(O)O[C@@H]3C[C@H](n4cc(F)c(=O)[nH]c4=O)O[C@@H]3COP(=O)(O)O[C@@H]3C[C@H](n4cc(F)c(=O)[nH]c4=O)O[C@@H]3COP(=O)(O)O[C@@H]3C[C@H](n4cc(F)c(=O)[nH]c4=O)O[C@@H]3COP(=O)(O)O[C@@H]3C[C@H](n4cc(F)c(=O)[nH]c4=O)O[C@@H]3COP(=O)(O)O[C@@H]3C[C@H](n4cc(F)c(=O)[nH]c4=O)O[C@@H]3COP(=O)(O)O[C@@H]3C[C@H](n4cc(F)c(=O)[nH]c4=O)O[C@@H]3COP(=O)(O)OCCOCCOCCOCCOCCOCCO)[C@H](O)C2O)c(=O)n1 (some centres not stated) | 44.6% | 47.1% | 86.3% | 56.6% | 30.3% | 56.1% | 2.12% (active) | 25.6% | 25.2% |  |
| C=C[C@]1(C)C=C2C(=O)[C@@]3(O)OC(=O)[C@@]4(CCCC(C)(C)[C@H]34)[C@@]2(O)CC1 | -30.5% (active) | -2.72% (active) | -78.8% (active) | 26.5% | -94% (active) | -74.7% (active) | -99.1% (active) | -87.2% (active) | -96.7% (active) |  |
| FC(F)(F)c1ccc(-c2cnc(Br)nc2NC2CCCCCC2)cc1 | 73.1% | 22.3% | 63.2% | 42.9% | 12.1% | 5.8% (active) | 17.9% | 14.4% | 40.1% |  |
| COc1cccc(C(=O)N(c2ccc(F)c(F)c2)C(C(=O)NC(C)(C)C)c2cc3c(C)cc(C)cc3nc2Cl)c1 (configuration not stated) | 56.5% | 71.1% | 62.9% | 74.1% | 69% | 30.9% | 58.2% | 66.6% | 68.7% | 85.6% |
| COc1ccc2nc(/C=C/c3ccc(N(C)C)cc3)sc2c1 | 93.8% | 93.3% | 92.3% | 131% | 90.7% | 98.9% | 90.1% | 94.7% | 91.5% | 109% |
| COc1cc(-c2nc(-c3nnc(-c4cccnc4)o3)c3ccccn23)cc(OC)c1OC | 111% | 97.4% | 96.7% | 102% | 95% | 101% | 90.7% | 106% | 97.3% | 121% |
| CC1(CO)CCCC12OCCO2 (configuration not stated) | 101% | 98.6% | 97.2% | 105% | 102% | 103% | 100% | 100% | 104% | 108% |
| O=[N+]([O-])c1ccc(-c2nc(Cl)c3c(n2)CCCC3)o1 | 15.9% | 53.5% | 69.9% | 91.1% | 78.6% | 89.4% | 47.3% | 86.9% | 21.8% | 98.4% |
| NC1CCC(Nc2nc(NCc3cc(Cl)ccc3O)c3ncn(C4CCCC4)c3n2)CC1 (configuration not stated) | -10.1% (active) | -16.9% (active) | -85.8% (active) | 9.87% (active) | -22.8% (active) | -8.24% (active) | -93.7% (active) | -58.8% (active) | -73.7% (active) | -44.7% (active) |
| CCC1(C)OC(=O)NC1=O (configuration not stated) | 100% | 99.9% | 100% | 108% | 99% | 79.3% | 98.2% | 103% | 94.3% | 108% |
| CC(C)C[C@H](NC(=O)CCn1ccc2ccccc2c1=O)B(O)O | 61.7% | 25.7% | 77.8% | 66.1% | 68.2% | 56% | 29.1% | 33.3% | 40.6% | 36.9% |
| Nc1ncncc1-c1ccc(F)cc1 | 103% | 113% | 85.3% | 106% | 103% | 103% | 104% | 107% | 98.7% | 115% |
| O=C(O)CCCN1C(=O)NC2(C1=O)c1ccccc1-c1ccccc12 | 102% | 93.3% | 88.9% | 104% | 94.7% | 94.4% | 96% | 99.3% | 94.8% | 107% |
| O=C(/C=C/c1ccc(Cl)cc1)c1ccc(Br)cc1 | 90.4% | 73.7% | 101% | 99% | 89.4% | 97.4% | 105% | 92.6% | 83.4% | 96.5% |
| CS(=O)(=O)Nc1ccc(Nc2c3ccccc3nc3cc(Cl)ccc23)cc1 | 39.6% | 22.4% | 30.9% | 44.7% | 19.9% | 33.8% | 18.6% | 36.8% | 19.5% | 72.6% |
| COC(=O)c1cnc2c(c1)Oc1ccccc1-c1ccnn1-2 | 102% | 90.3% | 86.5% | 106% | 90.7% | 94.3% | 94.1% | 106% | 91.3% | 116% |
| COc1ccc(-c2cc(=O)n(-c3nc4ccccc4[nH]3)[nH]2)cc1OC | 32% | 109% | 60.2% | 63.2% | 45.9% | 62.5% | 62.7% | 31% | 61.8% | 84% |
| Nc1c(CNCc2nnn(Cc3ccccc3)c2N)nnn1Cc1ccccc1 | 93.9% | 105% | 99% | 103% | 97.6% | 98.9% | 104% | 102% | 95.3% | 115% |
| NC1CCC(Nc2nc(NCc3ccc(-c4ccccc4O)nc3)c3ncn(C4CCCC4)c3n2)CC1 (configuration not stated) | -4.18% (active) | -22.5% (active) | -70.1% (active) | 8.53% (active) | -23% (active) | -3.87% (active) | -94.1% (active) | -55% (active) | -82.8% (active) | -58.9% (active) |
| CCOc1nc(-c2ccccc2)cc2c(O)c(C(=O)NC(C)C)[nH]c(=O)c12 | 99.7% | 125% | 103% | 96.9% | 99.8% | 46.4% | 99.5% | 105% | 97.6% | 89.7% |
| CN(C)Cc1cccs1 | 106% | 104% | 93.9% | 98.9% | 95.9% | 70.3% | 90% | 95.4% | 93.1% | 102% |
